PubChem BioAssay AID1851 (National Center for Advancing Translational Sciences (NCATS), 2009)
Out of some 16,000 compounds screened, about 5,100 (32%) were called active. Inconclusive results (about 25%) are left out. The list shows a part of the results. A number with no mark means an inactive call. The call rests on the fitted dose curve; in most records, active means well fitted curve in the direction sought with a large enough effect; inconclusive means small, poorly fitted or top-dose-only effect, or effect the other way; inactive means no such curve, though single readings can be large or run the other way.

What follows are compounds tested against Cytochrome P450 3A4 (Homo sapiens) (UniProt P08684) (assay: Cytochrome panel assay with activity outcomes). Details: recombinant CYP, pro-luciferin dealkylation, luminescence, p450-cyp3a4; series mostly up to 57.1 µM; activity, negative = inhibition: at the top concentration.
On the % scale 0 is the no-effect control and ±100 the full control effect.

Chain of Cytochrome P450 3A4 (Homo sapiens) (P08684 whole entry, looked up): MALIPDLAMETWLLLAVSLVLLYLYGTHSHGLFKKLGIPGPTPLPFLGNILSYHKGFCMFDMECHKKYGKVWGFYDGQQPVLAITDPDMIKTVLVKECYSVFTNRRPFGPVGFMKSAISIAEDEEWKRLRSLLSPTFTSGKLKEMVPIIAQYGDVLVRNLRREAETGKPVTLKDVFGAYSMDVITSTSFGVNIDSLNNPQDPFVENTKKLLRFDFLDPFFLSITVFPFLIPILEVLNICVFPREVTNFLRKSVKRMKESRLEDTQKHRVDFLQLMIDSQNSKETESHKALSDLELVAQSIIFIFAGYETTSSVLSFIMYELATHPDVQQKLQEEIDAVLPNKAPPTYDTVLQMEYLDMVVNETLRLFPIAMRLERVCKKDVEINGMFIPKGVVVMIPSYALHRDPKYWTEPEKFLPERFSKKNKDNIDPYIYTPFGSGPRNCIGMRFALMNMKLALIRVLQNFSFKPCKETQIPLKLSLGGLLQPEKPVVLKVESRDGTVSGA

SMILES	activity, negative = inhibition	AC50
CS(=O)(=O)N1CCC2(CC1)CN(Cc1nccs1)C2	7.56%	–
COc1ccccc1-c1cc(NCc2ccccc2)ncn1	-25.9%	–
Nc1nc(SCCc2ccccc2)c2[nH]cnc2n1	–	2.51 µM (active)
COc1ccc(Oc2ncc3ncc(=O)n(C[C@H]4CCCO4)c3n2)cc1	–	12.6 µM (active)
CCN(CC)c1ccc(N2C(=O)/C(=C\c3cccnc3)SC2=S)cc1	-14.7% [at 2.29 µM]	–
CCC(C)(C)n1nnnc1C(c1ccc(C)cc1)N1CCC(C)CC1 (configuration not stated)	21.5% [at 2.29 µM]	–
O=C(O)/C=C\c1ccc(O)c(O)c1	–	inactive
CC(=O)NS(=O)(=O)c1ccc(NC(=S)NC(=O)c2ccco2)cc1	-2.27%	–
Cc1cccc(OCC(=O)NNC(=O)CSc2ncc(C#N)c(N)n2)c1	–	14.1 µM (active)
Cc1cnc(CNc2ccnc(-c3ccccc3C(F)(F)F)n2)cn1	-6.93%	–
CCCn1nc2cc(C(=O)NCc3ccc4c(c3)OCO4)ccc2c1OCC	32.6% [at 2.29 µM]	–
CCC1(C)CC(CCNS(=O)(=O)c2ccc(C)cc2)(c2ccc(C)cc2)CCO1 (configuration not stated)	–	3.55 µM (active)
Cc1c(NC(=O)Cn2ccc([N+](=O)[O-])n2)c(=O)n(-c2ccccc2)n1C	8.95%	–
O=C(c1ccc(F)cc1)C1CCN(C(=S)Nc2ccccc2)CC1	–	10 µM (active)
CCOC(=O)N/N=C1/C[C@@H](O)[C@@H](O)[C@@H]2[C@@H]3C(=O)N(CC)C(=O)[C@H]3CC[C@@H]12	-14.4% [at 11.4 µM]	–
Cc1ccc(CNC(=O)C2CCC(=O)N2C2CCCCC2)cc1 (configuration not stated)	–	7.94 µM (active)
COCC(=O)N1CCC2(CCCN(C(=O)Nc3ccccc3)C2)CC1	-18.9%	–
CC(C)NC(=O)CC(=O)N/N=C/c1ccc(Br)cc1	-3.05%	–
O=[N+]([O-])c1ccc2c(c1)S(=O)c1ccccc1-2 (configuration not stated)	-11.3% [at 11.4 µM]	–
O=C(Cn1cc(C(=O)c2ccco2)c2ccccc21)NCc1ccco1	–	25.1 µM (active)
Cc1cc(-c2n[nH]c(=S)o2)c(C)n1-c1ccccc1	-29.5%	–
O=C(CCCn1c(=S)[nH]c2cc3c(cc2c1=O)OCO3)N1CCN(c2ccccc2)CC1	–	0.447 µM (active)
COc1ccc(C2N=C(N)N=C(N)N2c2ccccc2OC)cc1OC (configuration not stated)	-8.43% [at 2.29 µM]	–

SMILES	activity, negative = inhibition	AC50
COC(=O)[C@@H]1CC[C@H](C)[C@@H](c2ccc(C)cc2)N1C(=O)c1ccc(/C=N\OCC[C@@H]2C=C[C@H](OC(C)=O)[C@H](COC(C)=O)O2)cc1	-18.2% [at 11.4 µM]	–
N[C@@H](Cc1ccnnc1)C(=O)O	-3.75% [at 11.4 µM]	–
Cc1onc(C(=O)/C=C/N(C)C)c1C(=O)Nc1nccs1	-15.5%	–
CC(C)(C)c1ccc(COC(=O)CNC(=O)CNC(=O)Cc2ccccc2)cc1	–	12.6 µM (active)
Cc1nc2ncnn2c(C)c1CCC(=O)NC(C)c1ccc2c(c1)OCCO2 (configuration not stated)	–	15.8 µM (active)
CC1=C(C(N)=O)C(c2ccccn2)n2nc(SCc3ccccc3Cl)nc2N1 (configuration not stated)	–	6.31 µM (active)
CS(=O)(=O)Nc1cccc(-c2cc(NCc3ccccc3)ncn2)c1	–	15.8 µM (active)
COc1cc(C2C(C#N)=C(N)N(Nc3ccccc3)C3=C2C(=O)CC(C)(C)C3)ccc1OCc1cccc(F)c1 (configuration not stated)	–	2.51 µM (active)
CN(C)S(=O)(=O)Nc1ccccn1	-8.58% [at 11.4 µM]	–
O=C(c1cnccn1)N1CCC2(CC1)CN(Cc1nccs1)C2	3.93%	–
O=C(Nc1ccn(Cc2ccccc2F)n1)c1ccc(COc2cc(Cl)ccc2Cl)o1	–	0.891 µM (active)
CN(C)c1ccc(-c2cc(NCc3ccccc3)ncn2)cc1	–	15.8 µM (active)
COC(=O)[C@@H]1C[C@H]1[C@@H](NC(=O)Oc1ccc(F)cc1)c1ccccc1	–	12.6 µM (active)
CC1Cc2ccccc2N1C(=O)CN1C(=O)COc2ccccc21 (configuration not stated)	-6.97% [at 2.29 µM]	–
CN(C)c1ncnc2ccc(-c3cccnc3)cc12	–	1 µM (active)
Cc1ccccc1-c1cncnc1Nc1ccccc1	–	0.631 µM (active)
COc1ccc(CN[C@H](C)C(=O)O)cc1	0.14% [at 11.4 µM]	–
CCCCC1CCC(c2nc(-c3ccccn3)no2)CC1 (configuration not stated)	5.4% [at 2.29 µM]	–
CCCC[C@@H]1C[C@H]1C(NC(=O)c1cccs1)c1ccc(Cl)cc1 (some centres not stated)	–	5.01 µM (active)
COc1cccc(CNC(=O)C2CCN(S(=O)(=O)N3CCCCC3)CC2)c1	–	22.4 µM (active)
CC1(C)CCC=[N+]1[O-]	16.1%	–
Cc1ccc(S(=O)(=O)N2CCN(C(=O)CN3CCN(C)CC3)C2)cc1	-21.9%	–
Nc1nc(Cl)cc(N2CCOCC2)n1	-4.16%	–

SMILES	activity, negative = inhibition	AC50
CC1(C)C2([N+](=O)[O-])CN3CC1([N+](=O)[O-])CN(C2)C3c1ccccc1 (configuration not stated)	0.512% [at 2.29 µM]	–
COc1ccc(C(=O)CN(C(=O)c2ccc(Cl)cc2)N2C(=O)c3ccccc3C2=O)cc1	–	8.91 µM (active)
CC(=O)c1c(C)nc(-c2ccccc2)n1O	-11%	–
COc1cc(Cn2cnnn2)ccc1O	-9.86%	–
NC(N)=NC(=O)Cc1c(Cl)cccc1Cl	-26.9% [at 25.6 µM]	–
O=S(=O)(Nc1ccc2oc(-c3ccccc3)nc2c1)c1ccccc1	-16% [at 2.29 µM]	–
O=C(O)c1c2c(c(O)c3c1CN(C1CCCCC1)CO3)OCN(C1CCCCC1)C2	-0.201% [at 11.4 µM]	–
C[C@@H](NC(=O)/C(C#N)=C/c1ccc(O)c(O)c1)c1ccccc1	–	15.8 µM (active)
COc1cccc(-c2[nH]nc3c2C(c2ccc(C)o2)C(C#N)=C(N)O3)c1 (configuration not stated)	-27.5% [at 2.29 µM]	–
Cc1nn(Cc2ccc(Cl)cc2)c(C)c1NC(=O)CSc1nc2c(c(C(F)(F)F)n1)CCc1ccccc1-2	–	3.16 µM (active)
CN(C)CC/C=C1\c2ccccc2CSc2ccccc21	-2.26% [at 25.6 µM]	–
COc1ccc(CCN2CC34C=CC(O3)C(C(=O)NCc3ccccc3)C4C2=O)cc1OC (configuration not stated)	–	2.82 µM (active)
Cc1cc(NC(=O)COC(=O)c2ccc(NS(=O)(=O)c3ccc(C)c(C)c3)cc2)no1	–	5.01 µM (active)
COc1cccc(/C=N/n2c(=S)n(C)c3cc(C)c(C)cc32)c1OC	-9.43% [at 2.29 µM]	–
COc1ccccc1OCCCCCc1c(C)n[nH]c1C	14.8%	–
O=c1c(-c2ccc(Cl)cc2)nc2cnc(N3CCNCC3)nc2n1Cc1cccs1	–	5.01 µM (active)
CCCc1cc2c(n1Cc1ccc(OC)cc1)C(C)C1CN(C(=O)c3ccccc3)C(C)(C(=O)OC)C21 (configuration not stated)	–	3.16 µM (active)
Nc1nc(SC/C=C\c2ccccc2)c2[nH]cnc2n1	–	2.51 µM (active)
Clc1ccccc1C(Nc1cnccn1)Nc1cnccn1	-4.71% [at 11.4 µM]	–
CCOC(=O)N1CCN(S(=O)(=O)c2ccc3[nH]cc(C(=O)O)c(=O)c3c2)CC1	-14.5%	–
COC(=O)c1nn(C23CC4CC(CC(C4)C2)C3)c2c1C(=O)N(c1ccc(F)cc1)C2=O	-13%	–
